# Source: PubChem
# GoLoco inh red: inhibitors of human Gai1-RGS12 GoLoco interaction (red fluorophore); P63096; Potency, µM (doses to about 61.6 µM), inactives show top-dose activity, negative = inhibition, usual class: inhibitors; 230,000 compounds, 0.44% hits; Gai1:RGS12 GoLoco peptide FP, rhodamine, 10 min; active means well fitted inhibition curve with a large enough effect, not every such curve was filed as active; inactive means no such curve, though single readings can be large or run the other way; further: potency means the concentration at half of the fitted maximal effect; on the % scale 0 is the no-effect control and ±100 the full control effect; nearly all actives have a fitted effect of over 30% in size
# ALDH1A1 block: inhibitors of human aldehyde dehydrogenase 1A1; Potency, µM (highest dose often 75.3 µM), inactives show top-dose activity, negative = inhibition, hits mostly inhibitors; 220,000 compounds, 7.3% hits; P00352; AID 1030; Purified ALDH1A1, NADH fluorescence, propionaldehyde substrate; active means well fitted inhibition curve with a large enough effect, not every such curve was filed as active; inconclusive means small, poorly fitted or top-dose-only effect, or another doubt; inactive means no such curve, though single readings can be large or run the other way;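 further: potency means the concentration at half of the fitted maximal effect; plate controls were no enzyme wells and a reference inhibitor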
# Target sequence (P00352 whole entry, looked up): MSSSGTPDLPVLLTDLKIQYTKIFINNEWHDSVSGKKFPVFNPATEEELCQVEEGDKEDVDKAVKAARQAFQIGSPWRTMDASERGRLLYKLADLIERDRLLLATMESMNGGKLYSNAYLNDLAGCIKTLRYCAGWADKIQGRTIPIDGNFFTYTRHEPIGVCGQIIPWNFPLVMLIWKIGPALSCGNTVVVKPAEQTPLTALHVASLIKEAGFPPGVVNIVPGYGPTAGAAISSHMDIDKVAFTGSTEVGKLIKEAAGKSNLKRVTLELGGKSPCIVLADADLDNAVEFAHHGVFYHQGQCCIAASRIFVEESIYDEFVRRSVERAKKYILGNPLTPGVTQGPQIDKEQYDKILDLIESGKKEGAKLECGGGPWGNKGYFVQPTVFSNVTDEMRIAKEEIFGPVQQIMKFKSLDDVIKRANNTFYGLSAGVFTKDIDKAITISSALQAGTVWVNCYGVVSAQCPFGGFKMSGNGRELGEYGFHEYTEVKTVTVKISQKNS
# HPGD inh: inhibitors of human 15-hydroxyprostaglandin dehydrogenase (HPGD). P15428. purified HPGD, NADH fluorescence kinetic, PGE2 substrate. Potency, µM, inactives show at the highest dose activity change, negative = inhibition, usual class: inhibitors. 150,000 compounds, 4.3% hits; active means well fitted inhibition curve with a large enough effect, not every such curve was filed as active; inconclusive means small, poorly fitted or top-dose-only effect, or another doubt; inactive means no such curve, though single readings can be large or run the other way; further: potency means the concentration at half of the fitted maximal effect; on the % scale 0 is the no-effect control and ±100 the full control effect
# Target sequence (P15428 whole entry, looked up): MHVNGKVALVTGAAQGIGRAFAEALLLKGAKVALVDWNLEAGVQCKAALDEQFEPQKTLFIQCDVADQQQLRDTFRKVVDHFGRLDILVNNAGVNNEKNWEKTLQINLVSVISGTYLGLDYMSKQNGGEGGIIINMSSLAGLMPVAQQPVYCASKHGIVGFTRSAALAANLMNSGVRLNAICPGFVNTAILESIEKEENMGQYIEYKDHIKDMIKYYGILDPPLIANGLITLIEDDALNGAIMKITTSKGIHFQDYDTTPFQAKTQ
#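 20 nM HPGD preincubated 15 min at room temperature with compound in 50 mM Tris-HCl pH 8, 0.01% Tween 20. Started with 1 mM NAD+ and 30 uM prostaglandin E2; NADH fluorescence (360/450 nm) read 5 times over 30-s intervals, last minus first.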
# HttQ103 aggreg: inhibitors of mutant huntingtin aggregate formation in PC12 cells; PC12 HttQ103-GFP aggregates, Acumen cytometry, 40 h; Potency, µM (highest dose often 46.1 µM), inactives show at the highest dose activity change, negative = inhibition, usual class: inhibitors; 220,000 compounds, 1.1% hits; AID 1688; further: potency means the concentration at half of the fitted maximal effect; on the % scale 0 is the no-effect control and ±100 the full control effect; nearly all actives have a fitted effect of over 60% in size
#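 PC12 cells with ecdysone-inducible HTT exon1 Q103-GFP, induced by 100 nM tebufenozide, given compounds in a concentration series. GFP aggregates (1–25 um, 6 SD above background) counted in lysates by laser-scanning cytometry, 488 nm excitation.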
# PNC inhibitor: perinucleolar compartment assembly inhibition. PC3M PTB-GFP, PNC prevalence imaging, 16 h; stronger effect = lower value. activity change (PNC), negative = inhibition, % at 10 µM. 140,000 compounds, 3.1% hits;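 active means readout at or below -70, meaning at least 70% loss of cells showing the perinucleolar compartment, a nuclear body marking cancer cells; inconclusive means readout between -30 and a set limit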;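 further: plate controls were DMSO wells for no effect and camptothecin positive control wells for full effect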
#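 PC3M cells stably expressing PTB-GFP, 750–1000 cells/well, treated 16 h at 37 °C with compound (23 nl of library stock), in duplicate. After paraformaldehyde fixation and Hoechst stain, imaged at 20x; PNC prevalence scored by image analysis.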
# HTT cytoprotect: Huntington cell model cytoprotection by ATP luminescence | PC12 HTT-Q103 induced, cytoprotection, ATP luminescence, 40 h | Potency, µM (series often up to 56.4 µM), for the others: cytoprotection (ATP increase), most hits filed as activators | 230,000 compounds, 0.14% hits | AID 1471; further: potency means the concentration at half of the fitted maximal effect; % of control where 0% means no effect; nearly all actives have a fitted effect of over 45% in size
#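 Quantitative HTS on tebufenozide-induced (100 nM) PC12 cells expressing HTTQ103 exon 1–GFP; compounds tested as a concentration series; survival measured via cellular ATP.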
# Active calls of the source: *; u = inconclusive; x = not tested or not shown; [ ] = dose if it differs, or a comment. A selection: hits, their analogues and other compounds. The true share with any hit is near 11%. Unless noted, the call rests on the fitted dose curve; in most records, active means well fitted curve in the direction sought with a large enough effect; inconclusive means small, poorly fitted or top-dose-only effect, or another doubt; inactive means no such curve, though single readings can be large; an effect the other way counts as inactive or inconclusive.
SMILES,GoLoco inh red,ALDH1A1 block,HPGD inh,HttQ103 aggreg,PNC inhibitor,HTT cytoprotect
CC1CCN(C(=O)c2cc(-c3ccccc3O)on2)CC1,4%,14µM*,14µM*,-18%,u,-37%
O=C(NCc1ccccc1)C1COc2ccccc2O1 (configuration not stated),10%,-1%,11µM*,u,u,x
O=C(Nc1ncc(Cc2ccc(SC(F)F)cc2)s1)c1ccc(OC(F)F)cc1,11%,u,-29%,-22%,-86*,x
O=c1cnc2cnc(N3CCOCC3)nc2n1Cc1ccc(F)cc1,19%,u,u,x,x,-61%
Cc1cc(NS(=O)(=O)c2ccc(NC(=S)NC(=O)c3ccccc3)cc2)no1,-3%,u,-11%,17%,u,18%[10 µM]
COc1ccc(CNS(=O)(=O)c2ccc(F)c(C(=O)Nc3ccccc3OC)c2)cc1,0%,u,x,u,x,-30%
COC(=O)[C@@H]1C[C@@]2(O)[C@H](O)[C@H](O)[C@H](O)C[C@H]2N1Cc1ccc(N2CCOCC2)cc1,-15%,u,-21%,x,x,-6%
O=C(c1ccco1)N1CCN(C2CC(=O)N(c3ccccc3)C2=O)CC1 (configuration not stated),-12%,20µM*,-12%,20%[9.22 µM],-22,-15%
CC1CCCN(C(=S)SCC(=O)c2cc(Br)cc(Br)c2O)C1 (configuration not stated),102%,25µM*,x,12%[9.22 µM],x,44%[10 µM]
N#Cc1c(NC(=S)NC(=O)c2ccccc2)sc2c1CCC2,8%,14µM*,-25%,11%,-15,-19%[10 µM]
COCCNC(=O)c1ccc2c(c1)NC(=O)CS2,-4%,8%,35µM*,-1%,-29,-2%
CCCSc1cc(N2CCN(C)CC2)nc(-c2ccc(OC)cc2)n1,5%,u,-19%,-17%,-81*,-2%
O=C(NCCC1=CCCCC1)C(c1ccccc1)c1ccccc1,x,5%,x,-32%,-19,-30%
Cc1ccc(CNC(=O)c2sccc2-n2cccc2)cc1,10%,u,13µM*,3%,u,4%[0.074 µM]
CC1(C(=O)Oc2ccccc2)Cc2ccccc2C(=O)O1 (configuration not stated),-13%,9%,x,2%,x,10%
O=C1N/C(=C/c2ccc(N3CCOCC3)o2)C(=O)N1c1cccc(Cl)c1,-3%,18µM*,x,u,x,-36%[10 µM]
Brc1ccccc1-c1nnc(COc2cccc3cccnc23)o1,11%,u,u,-6%,u,-40%
CC(C)(C)[Si](C)(C)c1c2c(nc3ccc(OCc4ccccc4)cc13)-c1cccc(=O)n1C2,-19%,u,u,x,x,-7%
O=C(COc1cc(F)ccc1[N+](=O)[O-])Nc1ccc(N2CCOCC2)cc1,-1%,13µM*,x,-6%,x,-47%
CSC1=N/C(=C\c2ccc(C)o2)C(=O)S1,33%,10µM*,u,u,-7,3%
CC1=C(C(N)=O)C(c2cccs2)n2nc(-c3cccc(C)c3)nc2N1 (configuration not stated),1%,3%,0%,8%,u,0%
CCOC(=O)c1sc(=S)n(-c2ccc(C)cc2)c1SC,15%,22µM*,u,-12%,u,-6%
O=c1cc(-c2cccc(O)c2O)oc2ccccc12,-10%,-3%,16µM*,x,x,u
S=c1nc(C2CC2)[nH]c2ccccc12,8%,13µM*,16µM*,5%,-11,-29%[0.074 µM]
OCCN1CC(O)C(O)C(O)C1CO (configuration not stated),-6%,6%,-11%,6%,x,u
SMILES,GoLoco inh red,ALDH1A1 block,HPGD inh,HttQ103 aggreg,PNC inhibitor,HTT cytoprotect
O=c1cc(-c2c(F)c(F)c(F)c(F)c2F)oc2ccccc12,13%,16µM*,-21%,-20%,30,u
Cc1cc(C)nc(SCNC(=O)c2ccc(F)cc2)n1,2%,4%,14µM*,0%,48,2%
CC1CC(C)CN(C(=O)c2cccc3c2-c2ccccc2C3=O)C1 (configuration not stated),4%,x,x,-5%[9.22 µM],x,15%[10 µM]
CCOc1ccc(C(=S)NC2CCCCC2)cc1OC,-7%,40µM*,20µM*,2%,-24,-41%
CCOC(=O)c1ccc(NC(=O)CSc2nnc(CNc3ccc(OC)cc3)n2C)cc1,14%,13µM*,-16%,4%,-3,-3%
CS(=O)(=O)N1CCc2cc(-c3csc(NC(=O)Cc4cccs4)n3)ccc21,72%,13µM*,-14%,-3%,-19,-24%[10 µM]
COc1ccc(C(=O)N2CCC3(CCCN(Cc4ccc(C#N)cc4)C3)CC2)cc1,7%,-10%,-11%,x,x,7%
CCn1c(-c2ccccc2O)n[nH]c1=S,9%,u,-21%,-4%,-115*,-10%
Cc1ccc(-c2nnc3ccc(SCC(=O)NCc4ccco4)nn23)cc1,8%,-13%,-11%,-5%,u,-4%[10 µM]
CCOC(=O)CNC(=O)O[C@H]1C(=O)c2ccc(OC)cc2O[C@@H]1c1ccc2c(c1)OCO2,5%,4%,-4%,x,x,x
CCOc1ccc(NC(=O)CSc2nc3[nH]ncc3c(=O)n2-c2ccccc2OC)cc1,9%,8.9µM*,-9%,u,-11,x
O=C(NNC(=O)c1cccs1)Nc1cccc(Cl)c1,-13%,1%,-14%,-5%,14,21%
O=C1[C@H]2[C@H]3[C@H](O)[C@H](O)C/C(=N/OCc4ccccc4)[C@@H]3CC[C@@H]2C(=O)N1c1cccc(Oc2ccccc2)c1,x,-12%[13.5 µM],x,x,x,-172%[10 µM]
CCc1nnc(NS(=O)(=O)c2ccc(N=Cc3c(C)[nH]n(-c4ccc(C)c(C)c4)c3=O)cc2)s1,2%,11µM*,16µM*,6%,u,-30%[10 µM]
CCc1c(C)sc(NC(=O)c2ccccc2[N+](=O)[O-])c1C(N)=O,6%,u,-12%,6%,-28,14%[10 µM]
Cc1ccc(C(=O)O/N=C2\CC3CCC2(C)C3(C)C)cc1 (configuration not stated),3%,13µM*,-5%,1%,u,3%[10 µM]
CCOC(=O)C1(CC2CCCCO2)CCN(S(=O)(=O)c2ccc(C)s2)CC1 (configuration not stated),12%,20µM*,x,-2%[9.22 µM],x,-13%[10 µM]
